# In PubChem BioAssay (NCATS):
# Results filed as inconclusive are left out. Values without a mark were called inactive. Activity calls are given as the source filed them. The call rests on the fitted dose curve.
# Target: Peroxisome proliferator-activated receptor delta (Homo sapiens) (UniProt Q03181)
# Assay: qHTS assay for small molecule agonists of peroxisome proliferator-activated receptor delta signaling (AID 588534);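 further: 0% = DMSO basal wells and 100% = positive control agonist at 10 µM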
# Settings: HEK293T PPARdelta-UAS-bla, beta-lactamase ratio, 18 h; series mostly up to 76.7 µM; activation: at the top concentration
# Text: NIH Chemical Genomics Center [NCGC] U.S. Environmental Protection Agency [EPA] National Institutes of Environmental Health Sciences [NIEHS] National Toxicology Program [NTP] NCGC Assay Overview The Peroxisome proliferator-activated receptors (PPARs) are lipid-activated transcription factors of the nuclear receptor superfamily with three distinct subtypes namely PPAR alpha, PPAR delta (also called PPAR beta) and PPAR gamma. All these subtypes heterodimerizes with Retinoid X receptor (RXR) and have different physiological functions. […] This role of PPAR delta implicates the potential use of its ligands in the treatment of metabolic disorders.
# Compounds were screened in a titration series in 1536-well format. […] Concentration-response titration points for each compound were fitted to the Hill equation yielding concentrations of half-maximal stimulation (EC50) and maximal response (efficacy) values. qHTS protocol for PPAR-delta beta-lactamase assay in agonist mode [Step] [Parameter] [Value] [Description] 1. Reagent; 6 uL; 4000 cells/well 2. Incubation; 37 C for 5 hrs 3. Compounds; 23 nL; 0.59 nM to 92 uM 4. […] Incubation; 37 C for 18 hrs 6. Detection reagent; 1 uL of CCF4-dye 7. Incubation; RT for 2 hrs 8. Detection; Fluorescence; Envision plate reader
# Sequence of Peroxisome proliferator-activated receptor delta (Homo sapiens) (Q03181 whole entry, looked up): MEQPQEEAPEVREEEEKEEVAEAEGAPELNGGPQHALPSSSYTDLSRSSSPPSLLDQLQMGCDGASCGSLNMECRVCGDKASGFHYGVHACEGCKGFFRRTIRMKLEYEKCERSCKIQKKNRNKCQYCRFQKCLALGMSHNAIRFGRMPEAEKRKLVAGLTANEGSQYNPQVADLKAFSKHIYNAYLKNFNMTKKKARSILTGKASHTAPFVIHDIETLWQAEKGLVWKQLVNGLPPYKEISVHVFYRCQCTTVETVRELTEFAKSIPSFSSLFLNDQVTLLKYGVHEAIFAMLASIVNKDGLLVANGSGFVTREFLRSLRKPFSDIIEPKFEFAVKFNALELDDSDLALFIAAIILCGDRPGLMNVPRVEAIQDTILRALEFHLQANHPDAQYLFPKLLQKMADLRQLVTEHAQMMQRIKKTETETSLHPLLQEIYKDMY
Compound,activation [%],outcome
NNC(N)=O,1.92,
CCCCCl,-3,
COc1ccc2c(c1OC)C(=O)OC2C1c2cc3c(cc2CCN1C)OCO3 (stereo not drawn),-5.77,
ClC1C(Cl)C(Cl)C(Cl)C(Cl)C1Cl (stereo not drawn),,inactive
CC(C)Nc1ccc(Nc2ccccc2)cc1,-2.67,
C=CCN=C=S,6.03,
C[C@H]1CC[C@@H]2[C@@H](C)[C@H]3[C@H](C[C@H]4[C@@H]5CC=C6CC(O[C@@H]7O[C@H](CO)[C@H](O)[C@H](O[C@@H]8O[C@H](CO)[C@@H](O)[C@H](O)[C@H]8O)[C@H]7O[C@H]7O[C@@H](C)[C@H](O)[C@@H](O)[C@H]7O)CC[C@]6(C)[C@H]5CC[C@]34C)N2C1 (stereo partly drawn),5.78,
CC(C)(C)c1cc(O)ccc1O,,inactive
ClC=C(Cl)Cl,,inactive
CCOP(=O)(OCC)O/C(=C/Cl)c1ccc(Cl)cc1Cl,,inactive
ClC(Cl)(Cl)Cl,,inactive
O=[N+]([O-])C(Br)(CO)CO,-0.13,
Clc1ccccc1Cl,8.95,
O=C(NCNC(=O)NC1C(=O)NC(=O)N1CO)NC1C(=O)NC(=O)N1CO (stereo not drawn),-1.37,
O=C1C2CC=CCC2C(=O)N1SC(Cl)(Cl)Cl (stereo not drawn),-3.39,
CCCCCCCCOC(=O)c1ccccc1C(=O)OCCCCCCCC,,inactive
O=CC=O,-3.02,
[O]=[Cd],-3.76,
O=C(O)C(Cl)(Cl)Cl,,inactive
COCC(C)N(C(=O)CCl)c1c(C)csc1C (stereo not drawn),-11,
ClCC1CO1 (stereo not drawn),1.46,
O=Cc1ccco1,7.51,
O=C1CCO1,3.96,
CC(C)CCON=O,2.24,
CCOC(=O)c1ccccc1C(=O)OCC,,inactive
N#CN,1.47,
O=[N+]([O-])c1ccccc1,,inactive
O=C/C=C/c1ccccc1,,inactive
